The target of test [1] is Mast/stem cell growth factor receptor Kit (Homo sapiens) (UniProt P10721). As to conditions: at 1 µM.
Test [2] concerns Mast/stem cell growth factor receptor Kit (Homo sapiens), P10721 [D816V]. The conditions noted are these: at 0.1 µM.
For test [3] the test system is unchanged. The conditions noted are these: at 1 µM.
The test system of test [4] is Mast/stem cell growth factor receptor Kit (Homo sapiens), P10721 [T670I]. The conditions noted are these: at 0.1 µM.
Test [5] shares this test system. The conditions noted are these: at 1 µM.
The test system of test [6] is Mast/stem cell growth factor receptor Kit (Homo sapiens), P10721 [V560G]. The conditions noted are these: at 0.1 µM.
Test [7] shares this test system. The conditions noted are these: at 1 µM.
Test [8] has as its target Tyrosine-protein kinase Lck (Homo sapiens) (UniProt P06239). The conditions noted are these: at 0.1 µM.
Test [9] has the same target. The conditions noted are these: at 1 µM.
For test [10], the target named is Leukocyte tyrosine kinase receptor (Homo sapiens) (UniProt P29376). As to conditions: at 0.1 µM.
The target is the same in test [11]. The conditions noted are these: at 1 µM.
The target of test [12] is Tyrosine-protein kinase Lyn (Homo sapiens) (UniProt P07948). As to conditions: at 0.1 µM.
Test [13] has the same target. As to conditions: at 1 µM.
For test [14] the target is unchanged. As to conditions: at 0.1 µM. The source holds these as a separate data set.
Test [15] has the same target. As to conditions: at 1 µM. The source holds these as a separate data set.
In test [16] the target is T1, Tyrosine-protein kinase Mer (Homo sapiens) (UniProt Q12866).
T1 sequence (whole entry): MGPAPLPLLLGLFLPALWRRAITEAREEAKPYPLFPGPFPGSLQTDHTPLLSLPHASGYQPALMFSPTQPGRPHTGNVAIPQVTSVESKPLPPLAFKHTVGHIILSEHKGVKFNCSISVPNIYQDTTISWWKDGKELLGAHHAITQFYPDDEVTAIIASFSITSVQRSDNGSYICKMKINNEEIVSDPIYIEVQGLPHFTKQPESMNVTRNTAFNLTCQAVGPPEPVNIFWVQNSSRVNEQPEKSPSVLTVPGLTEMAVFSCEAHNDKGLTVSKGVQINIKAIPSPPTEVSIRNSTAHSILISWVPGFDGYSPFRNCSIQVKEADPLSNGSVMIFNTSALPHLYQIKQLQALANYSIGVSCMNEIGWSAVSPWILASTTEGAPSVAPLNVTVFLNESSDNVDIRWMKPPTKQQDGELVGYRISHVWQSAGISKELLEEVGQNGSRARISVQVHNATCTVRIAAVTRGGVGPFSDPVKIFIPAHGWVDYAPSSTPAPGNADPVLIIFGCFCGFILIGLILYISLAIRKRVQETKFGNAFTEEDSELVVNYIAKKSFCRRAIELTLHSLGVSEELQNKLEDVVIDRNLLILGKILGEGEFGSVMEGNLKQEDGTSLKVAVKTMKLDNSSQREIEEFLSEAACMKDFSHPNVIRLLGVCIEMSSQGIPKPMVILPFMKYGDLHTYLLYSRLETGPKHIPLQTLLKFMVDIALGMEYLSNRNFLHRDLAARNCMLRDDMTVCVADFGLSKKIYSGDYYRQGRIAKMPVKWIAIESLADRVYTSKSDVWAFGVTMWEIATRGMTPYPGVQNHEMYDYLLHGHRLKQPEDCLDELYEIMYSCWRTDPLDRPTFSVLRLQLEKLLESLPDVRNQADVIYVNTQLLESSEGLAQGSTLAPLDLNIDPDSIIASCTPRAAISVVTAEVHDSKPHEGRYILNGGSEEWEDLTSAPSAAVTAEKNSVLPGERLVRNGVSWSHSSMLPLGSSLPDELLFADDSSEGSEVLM
As to conditions: at 0.1 µM.

Test [17] has as its target T1, Tyrosine-protein kinase Mer (Homo sapiens). The conditions noted are these: at 1 µM.
Test [18] concerns the target Hepatocyte growth factor receptor (Homo sapiens) (UniProt P08581). The conditions noted are these: at 0.1 µM.
Test [19] has the same target. As to conditions: at 1 µM.
The target of test [20] is T2, Muscle, skeletal receptor tyrosine-protein kinase (Homo sapiens) (UniProt O15146).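 Note: values are mean inhibition of MuSK from the GSK PKIS kinase screening panel.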
T2 sequence (whole entry): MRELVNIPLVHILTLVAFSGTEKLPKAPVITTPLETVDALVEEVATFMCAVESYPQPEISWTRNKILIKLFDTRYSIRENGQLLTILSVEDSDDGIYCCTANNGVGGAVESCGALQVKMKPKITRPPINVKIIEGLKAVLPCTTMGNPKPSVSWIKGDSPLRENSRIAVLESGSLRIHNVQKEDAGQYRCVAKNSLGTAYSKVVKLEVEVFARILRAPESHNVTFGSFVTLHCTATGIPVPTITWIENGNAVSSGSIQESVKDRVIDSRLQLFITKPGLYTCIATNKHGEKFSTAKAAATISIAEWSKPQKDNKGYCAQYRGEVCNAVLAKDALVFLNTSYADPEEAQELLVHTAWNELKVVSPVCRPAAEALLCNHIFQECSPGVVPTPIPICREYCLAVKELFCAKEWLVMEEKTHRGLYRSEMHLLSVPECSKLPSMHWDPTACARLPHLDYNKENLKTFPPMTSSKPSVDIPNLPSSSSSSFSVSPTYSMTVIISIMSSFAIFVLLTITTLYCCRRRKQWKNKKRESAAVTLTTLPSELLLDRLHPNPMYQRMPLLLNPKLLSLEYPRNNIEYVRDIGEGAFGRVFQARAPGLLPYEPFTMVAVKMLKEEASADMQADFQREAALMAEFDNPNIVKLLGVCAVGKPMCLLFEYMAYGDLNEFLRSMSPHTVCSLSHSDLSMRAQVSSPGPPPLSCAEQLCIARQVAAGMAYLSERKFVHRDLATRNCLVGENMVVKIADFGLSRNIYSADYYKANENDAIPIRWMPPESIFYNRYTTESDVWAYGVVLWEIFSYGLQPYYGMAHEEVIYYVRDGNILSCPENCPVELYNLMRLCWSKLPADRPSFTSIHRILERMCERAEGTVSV
As to conditions: at 0.1 µM.

Chain of Mast/stem cell growth factor receptor Kit (Homo sapiens), P10721 [T670I] (P10721 whole entry T670I): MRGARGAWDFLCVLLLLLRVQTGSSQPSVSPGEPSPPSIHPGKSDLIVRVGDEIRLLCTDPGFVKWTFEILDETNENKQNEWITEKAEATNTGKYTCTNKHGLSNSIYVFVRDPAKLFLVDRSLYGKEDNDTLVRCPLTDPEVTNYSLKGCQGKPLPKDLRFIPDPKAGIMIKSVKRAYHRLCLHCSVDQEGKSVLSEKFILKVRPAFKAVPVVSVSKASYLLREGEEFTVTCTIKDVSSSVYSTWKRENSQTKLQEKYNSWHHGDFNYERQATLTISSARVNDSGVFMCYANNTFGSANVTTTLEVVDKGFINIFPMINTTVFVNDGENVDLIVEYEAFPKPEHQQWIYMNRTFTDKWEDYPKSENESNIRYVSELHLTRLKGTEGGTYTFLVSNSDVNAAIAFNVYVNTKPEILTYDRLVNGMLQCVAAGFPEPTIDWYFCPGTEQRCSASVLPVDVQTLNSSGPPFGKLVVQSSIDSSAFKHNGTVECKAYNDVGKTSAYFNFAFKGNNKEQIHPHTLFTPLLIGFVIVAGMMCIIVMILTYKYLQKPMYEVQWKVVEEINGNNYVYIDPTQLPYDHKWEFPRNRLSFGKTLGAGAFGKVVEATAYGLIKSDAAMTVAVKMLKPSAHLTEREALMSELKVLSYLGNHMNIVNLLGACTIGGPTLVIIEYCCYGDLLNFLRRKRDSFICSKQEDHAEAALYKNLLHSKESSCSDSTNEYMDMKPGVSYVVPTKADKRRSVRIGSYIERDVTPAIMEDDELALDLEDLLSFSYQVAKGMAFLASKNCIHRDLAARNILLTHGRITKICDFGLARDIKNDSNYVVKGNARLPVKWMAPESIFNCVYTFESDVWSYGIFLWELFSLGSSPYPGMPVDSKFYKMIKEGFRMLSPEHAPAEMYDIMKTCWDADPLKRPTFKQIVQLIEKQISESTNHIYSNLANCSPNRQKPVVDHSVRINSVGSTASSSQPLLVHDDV
Chain of Hepatocyte growth factor receptor (Homo sapiens) (P08581 whole entry): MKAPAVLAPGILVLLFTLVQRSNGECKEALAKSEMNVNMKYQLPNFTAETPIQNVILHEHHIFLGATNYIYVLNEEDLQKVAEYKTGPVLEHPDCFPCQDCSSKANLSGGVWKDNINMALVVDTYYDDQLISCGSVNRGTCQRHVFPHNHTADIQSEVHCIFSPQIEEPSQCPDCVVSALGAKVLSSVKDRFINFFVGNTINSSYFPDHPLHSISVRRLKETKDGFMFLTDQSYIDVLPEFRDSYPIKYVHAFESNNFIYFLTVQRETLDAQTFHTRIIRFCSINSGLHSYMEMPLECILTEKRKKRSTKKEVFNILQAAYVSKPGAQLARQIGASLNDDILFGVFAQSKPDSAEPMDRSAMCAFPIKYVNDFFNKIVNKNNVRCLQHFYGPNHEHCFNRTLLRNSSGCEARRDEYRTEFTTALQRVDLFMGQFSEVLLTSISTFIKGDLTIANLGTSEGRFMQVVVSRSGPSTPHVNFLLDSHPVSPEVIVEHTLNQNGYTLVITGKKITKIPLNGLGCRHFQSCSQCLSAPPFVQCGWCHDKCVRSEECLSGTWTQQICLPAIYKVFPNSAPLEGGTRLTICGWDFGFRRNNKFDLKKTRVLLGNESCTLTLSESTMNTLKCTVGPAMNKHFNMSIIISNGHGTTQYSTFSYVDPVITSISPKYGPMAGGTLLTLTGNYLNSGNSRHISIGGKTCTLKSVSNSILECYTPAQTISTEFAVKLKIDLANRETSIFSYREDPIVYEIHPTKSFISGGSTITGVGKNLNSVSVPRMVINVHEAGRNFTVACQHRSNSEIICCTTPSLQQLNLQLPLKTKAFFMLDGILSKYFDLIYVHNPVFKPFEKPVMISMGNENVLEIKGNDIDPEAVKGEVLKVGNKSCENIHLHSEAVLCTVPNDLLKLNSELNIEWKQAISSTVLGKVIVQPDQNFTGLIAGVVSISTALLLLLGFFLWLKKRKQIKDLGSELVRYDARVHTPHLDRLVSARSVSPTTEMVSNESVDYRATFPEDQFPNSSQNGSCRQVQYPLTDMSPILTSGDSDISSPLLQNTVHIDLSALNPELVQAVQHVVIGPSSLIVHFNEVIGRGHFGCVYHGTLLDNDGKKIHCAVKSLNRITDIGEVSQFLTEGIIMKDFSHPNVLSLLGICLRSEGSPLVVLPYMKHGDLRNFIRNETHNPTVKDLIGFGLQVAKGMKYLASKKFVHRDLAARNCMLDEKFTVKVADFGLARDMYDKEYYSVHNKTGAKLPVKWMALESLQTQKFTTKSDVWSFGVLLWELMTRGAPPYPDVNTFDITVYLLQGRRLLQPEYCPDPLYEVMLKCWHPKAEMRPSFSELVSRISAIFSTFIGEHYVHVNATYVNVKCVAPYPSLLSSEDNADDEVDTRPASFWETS
Chain of Mast/stem cell growth factor receptor Kit (Homo sapiens), P10721 [V560G] (P10721 whole entry V560G): as the sequence (P10721 whole entry T670I) above, with V560G, I670T counted along it
Chain of Mast/stem cell growth factor receptor Kit (Homo sapiens), P10721 [D816V] (P10721 whole entry D816V): as the sequence (P10721 whole entry T670I) above, with I670T, D816V counted along it
Chain of Tyrosine-protein kinase Lyn (Homo sapiens) (P07948 2-512 limits assumed): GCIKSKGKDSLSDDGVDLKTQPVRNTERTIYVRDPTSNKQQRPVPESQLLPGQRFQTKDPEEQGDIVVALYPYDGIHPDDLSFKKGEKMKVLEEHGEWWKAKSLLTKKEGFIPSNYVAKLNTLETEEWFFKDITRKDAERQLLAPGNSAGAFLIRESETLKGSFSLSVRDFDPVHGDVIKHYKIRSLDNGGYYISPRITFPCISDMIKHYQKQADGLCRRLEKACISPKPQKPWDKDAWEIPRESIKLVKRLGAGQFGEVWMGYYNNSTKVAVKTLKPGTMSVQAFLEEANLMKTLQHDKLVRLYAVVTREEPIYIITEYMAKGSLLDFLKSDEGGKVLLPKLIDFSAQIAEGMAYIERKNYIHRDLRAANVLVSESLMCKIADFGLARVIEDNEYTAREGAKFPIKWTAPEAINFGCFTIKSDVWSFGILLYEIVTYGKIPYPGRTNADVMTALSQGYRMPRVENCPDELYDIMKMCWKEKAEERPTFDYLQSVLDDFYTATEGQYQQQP
Chain of Tyrosine-protein kinase Lck (Homo sapiens) (P06239 2-509 limits assumed): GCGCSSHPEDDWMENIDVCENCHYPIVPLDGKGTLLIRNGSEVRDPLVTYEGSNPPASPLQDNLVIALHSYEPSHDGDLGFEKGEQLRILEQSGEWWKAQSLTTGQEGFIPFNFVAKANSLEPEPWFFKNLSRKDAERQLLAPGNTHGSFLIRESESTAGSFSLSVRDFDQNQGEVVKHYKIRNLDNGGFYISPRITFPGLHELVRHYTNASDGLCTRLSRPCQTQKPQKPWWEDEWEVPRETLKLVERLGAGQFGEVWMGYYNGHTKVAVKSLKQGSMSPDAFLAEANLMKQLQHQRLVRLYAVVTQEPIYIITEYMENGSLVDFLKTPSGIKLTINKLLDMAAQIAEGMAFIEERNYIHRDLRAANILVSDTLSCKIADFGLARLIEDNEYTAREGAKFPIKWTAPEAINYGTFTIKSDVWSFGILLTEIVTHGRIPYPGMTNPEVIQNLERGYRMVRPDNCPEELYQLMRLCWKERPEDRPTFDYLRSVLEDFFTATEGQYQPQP
Chain of Mast/stem cell growth factor receptor Kit (Homo sapiens) (P10721 whole entry): as the sequence (P10721 whole entry T670I) above, with I670T counted along it
Chain of Leukocyte tyrosine kinase receptor (Homo sapiens) (P29376 whole entry): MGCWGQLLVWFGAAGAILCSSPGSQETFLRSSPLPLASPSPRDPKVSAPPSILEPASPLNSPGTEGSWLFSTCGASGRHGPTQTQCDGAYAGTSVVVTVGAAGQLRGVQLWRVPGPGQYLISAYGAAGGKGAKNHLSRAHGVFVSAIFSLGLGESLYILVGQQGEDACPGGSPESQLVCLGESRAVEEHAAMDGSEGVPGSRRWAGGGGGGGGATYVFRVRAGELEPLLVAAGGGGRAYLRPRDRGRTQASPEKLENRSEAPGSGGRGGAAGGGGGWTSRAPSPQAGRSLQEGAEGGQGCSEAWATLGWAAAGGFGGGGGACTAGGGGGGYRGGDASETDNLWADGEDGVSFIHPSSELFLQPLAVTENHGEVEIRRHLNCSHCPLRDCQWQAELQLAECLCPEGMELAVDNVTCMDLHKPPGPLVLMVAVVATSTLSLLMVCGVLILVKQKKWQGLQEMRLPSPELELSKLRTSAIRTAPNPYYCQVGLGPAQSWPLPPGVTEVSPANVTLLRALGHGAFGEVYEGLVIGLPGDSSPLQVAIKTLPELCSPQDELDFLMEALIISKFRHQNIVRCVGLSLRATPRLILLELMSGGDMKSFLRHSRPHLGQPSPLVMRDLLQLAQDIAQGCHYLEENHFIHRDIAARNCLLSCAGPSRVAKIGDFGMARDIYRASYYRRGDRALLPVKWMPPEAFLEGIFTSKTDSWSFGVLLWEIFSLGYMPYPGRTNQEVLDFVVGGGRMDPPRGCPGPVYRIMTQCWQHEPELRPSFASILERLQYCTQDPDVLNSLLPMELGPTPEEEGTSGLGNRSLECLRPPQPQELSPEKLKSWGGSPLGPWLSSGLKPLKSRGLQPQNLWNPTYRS

In the case of `CCn1c(-c2nonc2N)nc2cncc(C(=O)N3CCNCC3)c21`, the inhibition in [1] is 7.52%; in test [2] it was 4.16%; in test [3], 4.92%; in test [4], 2.72%; in test [5], 3.08%; in test [6], -3.45%. Also, the inhibition in test [7] is -0.74%; in test [8], 3.56%; in test [9], 5.67%; in [10] it was 5.18%; in test [11] it was 5.18%; in test [12], 5.29%. The inhibition in test [13] worked out at 5.94%; in test [14], 1.79%; in [15], 4.29%; in [16], 1.99%; in test [17], 2.33%; in [18], 2.94%. For the same compound, the inhibition in test [19] was determined as 2.13%; in test [20] it was 3.39%.

With `NCc1ccc(-c2nc(-c3ccc(Cl)c(O)c3)c(-c3ccncc3)[nH]2)cc1`, the inhibition in [1] is 2.11%; in [2] it was 1.93%; in test [3] it was 5.11%; in test [4], -0.4%; in [5] it was 0.77%; in test [6], 1.37%. Besides, the inhibition in test [7] was 6.11%; in test [8] it was 5.93%; in test [9], 33%; in [10], 1%; in test [11], 1.88%; in test [12], 6.73%. For the same compound, the inhibition in [13] is 42.8%; in test [14], 4.81%; in [15], 37.1%; in test [16] it was -0.12%; in test [17] it was 6.1%; in test [18], 5.53%. The inhibition was determined as 14.5% in test [19] and 0.08% in test [20].

`CS(=O)(=O)CCNCc1nc(-c2ccc3ncnc(Nc4ccc(F)c(Cl)c4)c3c2)cs1`: the inhibition in [1] is 5.11%; in test [2], 3.12%; in test [3], 2.42%; in [4], 1.78%; in [5], 2.83%; in test [6], 10.4%. The inhibition in test [7] was found to be 10.7%; in test [8], 3.91%; in test [9], 20%; in [10] it was 2.39%; in test [11], 1.99%; in [12], 4.29%. The inhibition in [13] stood at 27.3%; in [14], 3.57%; in test [15], 19.4%; in [16], 0.48%; in test [17], 4.95%; in [18] it was 3.54%. For the same compound, the inhibition in test [19] was 9.65%; in test [20], 1.59%.

In the case of `NC(=O)c1ccc(-c2nc(-c3ccccn3)c(-c3ccc4c(c3)OCO4)[nH]2)cc1`, the inhibition was determined as 4.68% in test [1]; 7.73% in [2]; 5.29% in test [3]; 0.05% in [4]; 1.28% in [6]; 6.23% in [7]. For the same compound, the inhibition in [8] was 2.19%; in [9], 4.07%; in [10], 3.03%; in [11], 3.18%; in test [12], 2.23%; in test [13], 2.11%. Also, the inhibition in test [14] was 1.62%; in [15], 3.18%; in test [16], 1.67%; in test [17], 3.36%; in [18], -4.12%; in [19], 9.28%. Besides, in test [20], the inhibition came out at 2.51%.

As for `NC(=O)c1cccc(Nc2nccc(Nc3cccc4[nH]ncc34)n2)c1`, the inhibition in [1] was 91.1%; in [2] it was -2.32%; in [3], 14.6%; in test [4], -2.9%; in test [5], 4.51%; in test [6], 5.52%. Besides, the inhibition was 22.5% in [7]; 36.7% in [8]; 81.8% in test [9]; 4.75% in [10]; 39% in [11]; 58.5% in [12]. Moreover, the inhibition in [13] was 91.3%; in [14], 52.3%; in test [15], 88.9%; in test [16], -0.28%; in test [17], 8.27%; in test [18] it was -1.63%. Also, the inhibition in test [19] came to 4.73%; in test [20] it was 1.07%.

For `COc1ccc(-c2ccncc2)cc1C(N)=O`, the inhibition in [1] is 8.81%; in test [2] it was 5.33%; in test [3], 6.29%; in test [4], 2.7%; in [5], 5.32%; in test [6], -1.34%. Besides, the inhibition in [7] was -1.88%; in test [8], 3.42%; in test [9], 4.47%; in test [10], 5.46%; in test [11], 5.79%; in [12] it was 4.67%. The inhibition in test [13] was 4.69%; in test [14], 2.01%; in test [15], 4.65%; in test [16], 2.57%; in test [17], 5.63%; in test [18] it was 3.93%. Moreover, the inhibition in test [19] was 5.8%; in test [20] it was 2.42%.

Consider `CC1=C(C(=O)Nc2ccc3[nH]ncc3c2)C(c2ccc(Cl)c(Cl)c2)CC(=O)N1` (centres undefined), for which the inhibition in test [1] is 2.48%; in [2], -0.94%; in [3], 1.14%; in test [4] it was 0.21%; in test [5], 1.52%; in test [6], 2.42%. In addition, the inhibition in test [7] is 4.56%; in [8], 4.63%; in [9], 30%; in test [10] it was 1.06%; in test [11], 0.02%; in test [12] it was 3.35%. Moreover, the inhibition in [13] is 9.96%; in test [14], 2.18%; in test [15] it was 7.24%; in [16] it was 0.79%; in [17] it was 1.25%; in test [18], -0.1%. Also, the inhibition in test [19] came out at 5.85%; in test [20], 2.88%.

The values above are taken from ChEMBL document CHEMBL1961873, “Compounds: GSK PKIS; Assays: Nanosyn kinase panel” (2012).
